Test results taken from PubChem BioAssay AID1159607 (Small Molecule Screening Facility, UW Madison, 2016).
“And” between values parts separate entries of the source, which are not always exact repeats. Identical values can stand only once. The campaign covered roughly 70,000 compounds. About 400 (0.57%) were called active. Cut-off read from the data, not from the text of the source: active = FP signal below about 40; inactive = the rest. Many of the other results were omitted from the sample, so actives are more common in it than they were.

System: RMI core complex (RMI1/RMI2) binding to FANCM MM2 peptide, human
Experiment: disruptors of RMI1/RMI2 association with MM2 peptide – biochemical, fluorescence polarization, human, primary screen (AID 1159607)
Settings: RMI core complex with F-MM2 peptide, at 33 µM, stronger effect = lower value

| Compound | FP signal (polarization) |
| --- | --- |
| c1cncc(OCC2=NCCN2)c1 | 51 (inactive) |
| CC(=O)O[C@H]1CC[C@@]2(C)C(=CCC3C2CC[C@]2(C)C(=O)CCC32)C1 (stereo not given in full) | -6 (active) |
| CNC(=O)O/N=C\C(C)(C)SC | 58 (inactive) |
| COc1ccc2c(c1O)-c1cccc3c1[C@@H](C2)N(C)CC3 | 57 (inactive) |
| CC(=O)NS(=O)(=O)c1ccc(NC(=O)c2cccn(Cc3cccc([N+](=O)[O-])c3)c2=O)cc1 | 51 (inactive) |
| CC12CCC3C(CCC4CC(O)CCC43C)C1C/C(=C\c1ccccc1Cl)C2=O (stereo not given) | 62 (inactive) |
| CSC(=NCc1ccccc1Cl)N/C(N)=N/[N+](=O)[O-] | 58 (inactive) |
| CN1CCc2cc3c(cc2[C@H]1[C@@H]1OC(=O)c2c1ccc1c2OCO1)OCO3 | 67 (inactive) and 61 (inactive) |
| NCC(O)c1ccc(O)cc1 (stereo not given) | -18 (active) and 54 (inactive) and 46 (inactive) |
| CC(=O)NBr | 53 (inactive) |
